Data on 97 molecules can be found in PubChem BioAssay AID641 (Vanderbilt High Throughput Screening Facility, 2007).

Screen size: about 58,000 compounds; about 3,400 (5.9%) were called active. The sample holds actives, similar compounds and a random draw of the others, so the mix is not that of the screen. Values without a mark were called inactive.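 Rule for the calls: active = luminescence count or its row- and column-corrected plate score outside the 99.7% band of the plate's sample wells, on either side; inactive = the rest.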

The experiment deals with D(1A) dopamine receptor (Homo sapiens) (UniProt P21728). The experiment in a line: D1 CRE-luciferase signal change, two-sided – cell-based, HEK293 D1, dopamine EC30, D1 allosteric modulator project, primary screen (AID 641). The settings on record: dopamine EC30 potentiation, at 10 µM, actives deviate in either direction.
Chain of D(1A) dopamine receptor (Homo sapiens) (P21728 whole entry, looked up): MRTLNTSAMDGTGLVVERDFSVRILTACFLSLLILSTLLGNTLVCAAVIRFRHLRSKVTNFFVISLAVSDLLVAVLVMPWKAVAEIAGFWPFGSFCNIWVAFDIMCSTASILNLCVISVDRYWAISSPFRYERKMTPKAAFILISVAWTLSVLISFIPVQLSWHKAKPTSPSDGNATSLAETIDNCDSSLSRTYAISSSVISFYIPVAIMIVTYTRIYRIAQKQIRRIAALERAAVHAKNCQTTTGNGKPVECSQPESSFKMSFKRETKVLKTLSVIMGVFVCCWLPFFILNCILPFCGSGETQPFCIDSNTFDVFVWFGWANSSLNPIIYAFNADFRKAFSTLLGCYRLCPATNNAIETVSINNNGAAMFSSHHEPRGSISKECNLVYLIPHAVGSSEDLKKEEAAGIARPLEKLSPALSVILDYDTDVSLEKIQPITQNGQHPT
For `Cc1ccc(C)c2[nH]c(=O)c(CCNC(=O)CC(C)C)cc12`, the B-score is -0.219.
With `O=C(O)C1CC(=O)N(Cc2cccnc2)C1` (configuration not stated) the figure was -0.0843; with `Cc1cc(C(=O)COC(=O)c2cccs2)c(C)n1-c1c(C)n(C)n(-c2ccccc2)c1=O`, -1.48.
As for `COc1ccc(-c2n[nH]c(C)c2-c2ccc(OC)c(OC)c2)c(O)c1`, the B-score was 2.72 (active).
With `COc1ccc(N2CCN(C(c3cc4ccc(C)cc4[nH]c3=O)c3nnnn3C3CCCC3)CC2)cc1` (configuration not stated) the figure was 0.0349; with `COc1ccc(-n2nnc3c(=O)n(CC(=O)OCc4ccccc4)cnc32)cc1`, -0.218.
For `COc1cc2[nH]c(=O)n(CCC(=O)NC3CCN(Cc4ccccc4)CC3)c(=O)c2cc1OC` the value was -0.633.
With `Cn1c(SCc2c(F)cccc2Cl)nnc1-c1cnccn1` the figure was -0.043; with `Nc1ccc(S(=O)(=O)NC(=O)c2ccccc2)cc1`, 31.8 (active); with `Cc1ccc(C2c3c(oc4ccc(C)cc4c3=O)C(=O)N2CCCN2CCOCC2)cc1` (configuration not stated), 1.68.
In the case of `O=S(=O)(NCCNS(=O)(=O)c1ccccc1)c1ccccc1`, the B-score is 0.231.
For `N#Cc1c(N)sc2c1CCN(C(=O)OCc1ccccc1)C2`, the B-score is 5.84 (active).
For `COc1ccc(CCN(C)CCN2C(=O)c3ccccc3C2=O)cc1OC` the value was 0.821; for `CC1OC2C(OC1C)N(S(C)(=O)=O)CCN2S(C)(=O)=O` (configuration not stated), -0.145.
For `O=C(CN1CCOCC1)Nc1c(-c2ccccc2)c2cc(Br)ccc2[nH]c1=O` the value was 2.41.
For the molecule `Cc1ccc(-c2nc(COC(=O)c3c(C)noc3C)cs2)cc1`, the B-score is -0.259.
With `CC1CCN(c2nc3c(c(=O)[nH]c(=O)n3C)n2CCCc2ccccc2)CC1` the figure was 3.73 (active); with `Cc1nnc2sc(-c3ccco3)nn12`, 0.854.
With `CC(=O)Nc1cccc(NC(=O)c2c(-c3ccccc3)noc2C)c1` the figure was 0.894.
For `O=C(CN1C(=O)c2ccccc2S1(=O)=O)N1CCc2ccccc21` the value was -3.68 (active); for `COC(=O)c1oc2ccc(Br)cc2c1NC(C)=O`, 0.0355.
As for `CCOC(=O)/C=c1\s/c(=C\c2ccccc2OC)c(=O)n1CC(=O)N1CCOCC1`, the B-score was 4.29 (active).
For `COc1cccc(NC(=O)C2CCCN2C(=O)OCc2ccccc2)c1` (configuration not stated) the value was 0.12; for `Cn1c(SCC(=O)Nc2cccc(O)c2)nnc1-c1ccc(S(=O)(=O)N2CCOCC2)cc1`, 0.0252; for `N#Cc1nc(-c2ccc(OCc3ccccc3)cc2)oc1NCCCN1CCOCC1`, -0.727.
Consider `COc1ccc(C2/C(=C(/O)c3ccccc3)C(=O)C(=O)N2c2ncccn2)cc1OC` (configuration not stated), for which the B-score was -0.0203.
On to `N/C(=N\c1nc2ccccc2o1)NC(=O)C(Cc1ccccc1)N1C(=O)c2ccccc2C1=O` (configuration not stated), for which the B-score is -0.0263.
With `CCn1c(=N)c(C(=O)NCCCOC)cc2c(=O)n3cccc(C)c3nc21` the figure was -0.055; with `O=c1cc(CSc2ccccn2)nc(N2CCN(c3ccccc3)CC2)[nH]1`, 0.00444.
With `COc1ccc(NC(=O)C2CCCN(S(=O)(=O)c3cccc4cccnc34)C2)cc1` (configuration not stated), the B-score was -1.11.
With `COc1ccc(CCNC(=O)CSc2nnc(-c3cccc(F)c3)o2)cc1OC` the figure was 0.506.
With `COc1nc(OC)nc(N(C)CCO)n1` the figure was 0.849; with `Cc1nn(-c2ccccc2)c2c1C(=O)NC(=O)C(C)(C)C2`, 20.5 (active).
For `O=C(OCc1ccccc1F)c1ccc2c(c1)OCCO2` the value was 0.452; for `CCN(CC)C(=O)C1CCC(C)(C(=O)O)C1(C)C` (configuration not stated), -0.39.
On to `CS(=O)(=O)N1CCN(C(=O)Cc2ccccc2)CC1`, for which the B-score was -1.05.
For `Oc1ccc(Cl)cc1/C=N/c1nc2ccccc2[nH]1` the value was 1.49; for `COc1ccc(OCC(=O)N2CCOCC2)cc1`, 0.809; for `C#CCN1C(=O)C(O)(CC(=O)c2cc(OC)ccc2OC)c2ccccc21` (configuration not stated), 0.733.
Regarding `CCCOC(=O)Nc1sc2c(c1C(=O)OCC)CCC2`, the B-score is -0.0171.
With `O=C(CCSc1ccccc1)NCCSc1ccccn1` the figure was 0.117; with `COc1cccc(NC(=O)CN(C)S(=O)(=O)c2ccc(C)cc2)c1`, -0.881; with `c1ccc2c(NCC3CCCO3)nc(-c3ccncc3)nc2c1` (configuration not stated), 6.75 (active).
With `CCOc1ccccc1NC(=O)C1CCC(CNc2c(N3CCOCC3)c(=O)c2=O)CC1` (configuration not stated) the figure was -0.266; with `N#Cc1nc(COc2ccc(Cl)cc2)oc1N1CCCC1`, 2.09; with `COC(=O)C(C)Sc1ccc2nnc(-c3cccc(F)c3)n2n1` (configuration not stated), 0.378.
Take `CC(=O)c1c(C)c[nH]c1C`: the B-score was -3.34 (active).
As to `Cc1cc(C)c(S(=O)(=O)NCCCN2CCOCC2)cc1Br`, the B-score is 0.0527.
For `O=C(CSc1nnc2scc(-c3ccc(F)cc3)n12)NCc1ccco1` the value was 6.74 (active); for `Cc1ccc(OCCCC(=O)N2CCOCC2)c(C)c1`, -1.03.
For `c1ccc(-n2ncc3c2ncn2c(CSc4nc5ccccc5s4)nnc32)cc1` the value was -0.538; for `O=C(NCc1ccco1)c1cnn2c(C(F)(F)F)cc(-c3ccco3)nc12`, 4.37 (active).
For `CN(C)Cc1c(O)ccc2occ(C(O)c3ccccc3)c12` (configuration not stated) the value was 0; for `CCOC(=O)N1CCN(Cc2nc3c(c(=O)n(C)c(=O)n3C)n2Cc2ccccc2)CC1`, -0.0843.
With `O=C(Oc1ccc(-c2nc(-c3ccccn3)no2)cc1)c1ccccc1`, the B-score was -2.61 (active).
For `C=CCOC(=O)C1=C(C)OC(N)=C(C#N)C1c1ccc(F)cc1` (configuration not stated) the value was 0.241; for `CCOC(=O)c1c(C2CC2)csc1NC(=O)CSCc1c(C)noc1C`, -3.6 (active).
With `CSCCC1NC2(C(=O)Nc3ccc(Cl)cc32)[C@@H]2C(=O)N(C3CCCC3)C(=O)[C@H]12` (some centres not stated), the B-score is 0.395.
Consider `CC(=O)Nc1ccc(S(=O)(=O)N2CCC(N(C)CCC(C)C)CC2)cc1`, for which the B-score was -0.0927.
For `N#CCCN1CCN(S(=O)(=O)c2ccc(S(=O)(=O)NC3CC3)cc2)CC1` the value was -0.0246.
For `COc1ncnc2sc3c(c12)CCCC3` the value was 5.43 (active).
With `COc1ccc(N2CC(C)Cn3c2nc2c3c(=O)n(Cc3ccccc3F)c(=O)n2C)c(OC)c1` (configuration not stated), the B-score is 0.483.
On to `COc1ccc(S(=O)(=O)N2CCOCC2)cc1C(=O)Nc1nc2ccccc2s1`, for which the B-score was -0.687.
For `Cc1ccccc1CN1CCN(CC(=O)NCc2ccccn2)C1=O` the value was -0.577; for `O=C(c1cccs1)N(C(=O)c1cccs1)c1ccccn1`, -0.339; for `O=C(CSc1nc(-c2ccco2)cc(C(F)(F)F)n1)NCc1cccs1`, 0.0388.
In the case of `CC(=O)NS(=O)(=O)c1ccccc1`, the B-score is 0.0902.
With `CCC1CCCCN1C(=O)Nc1cccc(NC(=O)N2CCCCC2CC)c1` (configuration not stated) the figure was 0.11.
For `COCCNC(=O)C(c1ccc(C)o1)N(Cc1ccccc1)C(=O)Cn1nnc2ccccc21` (configuration not stated) the value was 0.0616.
`CC(C)(C)n1nnnc1C(c1ccc2ncccc2c1)N1CCSCC1` (configuration not stated): the B-score was -0.519.
For `CCOC(=O)C1=C(O)CSC1=Nc1cccc(Cl)c1` the value was 7.94 (active).
With `Cc1sc2c(c1C)c(=O)n(-c1ccccc1)c1nncn21` the figure was 0.694; with `Cc1cc(=O)n2nc(N3CCCC3C(=O)NCCCN3CC(C)CC(C)C3)sc2n1` (configuration not stated), -0.000281.
On to `CCCCSc1nc2c(c(=O)n1CC)SC(C)C2` (configuration not stated), for which the B-score was 9.06 (active).
With `COc1ccc(C2=CC(c3cccc(OC)c3)n3nnnc3N2)cc1` (configuration not stated), the B-score is 1.89.
For `c1coc(-c2nc3nc4ccccc4n3nc2-c2ccco2)c1` the value was 2.64 (active); for `NC(=O)c1ccsc1NC(=O)c1ccco1`, 0.317.
`COc1ccc(N=Cc2c(O)[nH]c3ccccc23)cc1OC`: the B-score was -2.18 (active).
As to `C=C(C)COc1ccc(-c2n[nH]c(C)c2-c2ccccc2)c(O)c1`, the B-score is 0.197.
For `COCCn1nnnc1C(c1cc2ccc(OC)cc2[nH]c1=O)N1CCc2ccccc2C1` (configuration not stated), the B-score was -0.278.
For `C=CCSc1nc2ccccc2[nH]1` the value was -0.468; for `Cc1ccccc1OCC(=O)Nc1ccc(N2CCN(C(=O)C(C)C)CC2)c(Cl)c1`, -0.399.
For the molecule `Cn1nc(-c2ccc(Cl)cc2)c2cc(C(=O)NCc3ccco3)sc21`, the B-score is -0.605.
For the molecule `Cc1ccccc1CSCC(=O)NC(=O)NC(C)(C)C`, the B-score was 0.485.
For the molecule `c1c2c(cc3sc(N4CCCCC4)nc13)OCCO2`, the B-score is -4.94 (active).
As to `N#C/C(=C1\CCCN1)c1nc(-c2ccccc2)cs1`, the B-score is -1.24.
For `Cc1ccc(C(c2sc3nc(C)nn3c2O)N2CCN(c3ccc(F)cc3)CC2)cc1` (configuration not stated) the value was -1.2.
With `CCOc1ccc2[nH]c(=O)c(C(c3nnnn3CCOC)N3CCOCC3)cc2c1` (configuration not stated) the figure was 10.2 (active); with `O=C(CCn1c(=O)[nH]c2ccccc2c1=O)NCCCN1CCN(c2cccc(Cl)c2)CC1`, -1.82.
With `O=C1c2cccc3cccc(c23)N1CN1CCN(c2ccccn2)CC1` the figure was -2.84; with `Cc1c(-c2nn(C)c(=O)c3ccccc23)oc2ccc(F)cc2c1=O`, 1.77.
In the case of `CCOc1cc(-c2nc3cc(C)ccn3c2NCC2CCCO2)ccc1O` (configuration not stated), the B-score was -0.604.
As to `CCCCn1c(SCC(=O)NCCc2ccc(OC)c(OC)c2)nc2c1c(=O)n(C)c(=O)n2C`, the B-score is 0.0783.
In the case of `CCOCCc1c(O)nc(SCC(=O)NCc2ccco2)[nH]c1=O`, the B-score was 1.04.
For `O=C(CSc1nnc2ccccn12)c1ccccc1` the value was -0.291; for `O=C(CN1CCN(CC(=O)Nc2ccc3c(c2)OCO3)CC1)Nc1ccc(F)cc1`, -0.0409.
For `O=C(Nc1c(Cl)cccc1Cl)C1CCC1`, the B-score was -0.785.
